PubChem BioAssay AID1985 (Southern Research Specialized Biocontainment Screening …, 2009)
Among all 2,300 compounds or so, about 1,000 (43%) were called active. How the calls were made is not given here. So high a share suggests a set chosen from earlier hits. Some of the results follow. Results with a measured potency or affinity are listed apart.

Test: PhoP regulon inhibitor project modified counter assay, GFP fluorescence readout, dose response (AID 1985)
Conditions: S. Typhi, 4 h; series mostly up to 150 µM; inhibition: at the top concentration

SMILES	inhibition
Cc1ccc(NC(=O)CCNC(=O)c2ccccc2)cc1F	36.6% (inactive)
CC(=O)c1cccc(NC(=O)CCC2CCCC2)c1	-0.61% (inactive)
COCC1CCCN(Cc2cn[nH]c2-c2cc3ccccc3o2)C1 (stereo unspecified)	5.13% (inactive)
O=C(c1ccc2c3c(cccc13)CC2)C1CCCN(Cc2ncc[nH]2)C1 (stereo unspecified)	3.47% (inactive)
COc1ccccc1NC(=O)CSC1CC(=O)N(c2ccc3c(c2)OCO3)C1=O (stereo unspecified)	6.29% (inactive)
NS(=O)(=O)c1ccc(CCNS(=O)(=O)c2cccc(C(=O)O)c2)cc1	-5.2% (inactive)
COc1cccc(C(=O)CC(=O)C(=O)Nc2cc(OC)c(OC)c(OC)c2)c1	33.4% (inactive)
Cc1ccc(/C=C2\SC(=S)N(c3cccnc3)C2=O)o1	22.2% (inactive)
COc1ccc(OC)c(NC(=O)CSc2nnc3ccc(-c4ccncc4)nn23)c1	6.79% (inactive)
Cn1c(CN2CCCCC2)nc2cc(NS(=O)(=O)c3ccc(Cl)cc3)ccc21	-7.16% (inactive)
CCOC(=O)C1=C(C)NC(=O)NC1c1ccc(NC(C)=O)cc1 (stereo unspecified)	5.94% (inactive)
COC(=O)CNC(=O)c1ccc(=O)oc1	25% (inactive)
CN1CCC(=C2c3ccccc3C=Cc3ccccc32)CC1	-15% (inactive)
CN1CCN(c2ccc(C(=O)c3cn(-c4ccc(F)c(Cl)c4)nn3)cc2)CC1	-4.37% (inactive)
CN1CCCN(C(=O)COc2ccc(F)cc2Cl)CC1	20.6% (inactive)
CCn1c(-c2ccncc2)n[nH]c1=S	1.46% (inactive)
COc1cc(C)c(Cl)cc1S(=O)(=O)n1cnc(C)c1	-2.41% (inactive)
Cn1c(=NC(=O)COc2ccccc2)sc2cccc(F)c21	-9.19% (inactive)
O=[N+]([O-])c1ccc(O)c2ncccc12	-27.7% (inactive)

SMILES	inhibition
C#CC(=O)N(c1cccc(OC)c1)C(C(=O)NC1CCCC1)c1cccs1 (stereo unspecified)	-7.78% (inactive)
CCN(CC)CCSc1nnc2c3ccccc3n(Cc3ccccc3)c2n1	14.3% (inactive)
C=CCn1c(C)cc(C(=O)CSc2n[nH]c(N)n2)c1C	6.5% (inactive)
O=[N+]([O-])c1ccc(N2CCNCC2)cc1NCc1cccnc1	-17.4% (inactive)
Cc1nc2scc(C)n2c(=O)c1S(=O)(=O)N1CCN(c2cccc(C(F)(F)F)c2)CC1	-15.5% (inactive)
COc1nnc(-c2ccc(N3CCOCC3)c(NC(=O)c3ccc(C)cc3)c2)c2ccccc12	6.65% (inactive)
CN(C)CCCN(C(=O)c1cc2cc([N+](=O)[O-])ccc2s1)c1nc2cc3c(cc2s1)OCCO3	4.98% (inactive)
CCSC1=NCN(CCCC(=O)O)CN1	15% (inactive)
COc1cc(C(=O)N/N=C/c2coc3ccccc3c2=O)cc(OC)c1OC	38.2% (inactive)
CC(C)C(c1nnnn1Cc1ccccc1)N(CCCO)Cc1cc2cc3c(cc2[nH]c1=O)OCO3 (stereo unspecified)	31.3% (inactive)
CC(C)Cc1nc(N2CCOCC2)c(C#N)c2c1COC(C)(C)C2	7.33% (inactive)
CCNC(=S)N1CCN(CC)CC1	-3.05% (inactive)
COc1ccc(OC)c(NC(=O)CCNS(=O)(=O)c2ccc3c(c2)c(=O)n(C)c(=O)n3C)c1	-17.4% (inactive)
Cc1ccc(/C=N/NC(=O)Cc2cccn2C)cc1	-7.42% (inactive)
CCOC(=O)c1[nH]c2ccc(Cl)cc2c1NC(=O)c1nonc1C	-6% (inactive)
Cc1cc(Cl)ccc1OCC(=O)N/N=C/c1ccncc1	27% (inactive)
NS(=O)(=O)c1cc2c(cc1Cl)NC(Cc1ccccc1)NS2(=O)=O (stereo unspecified)	38.7% (inactive)
CN(Cc1ccccc1)S(=O)(=O)c1csc(C(N)=O)c1	22.6% (inactive)
Cn1cc(S(=O)(=O)Nc2ccc(OC(F)(F)F)cc2)c(=O)n(C)c1=O	25.2% (inactive)

SMILES	inhibition
CCOc1ccc2ccccc2c1C(=O)N[C@@H]1C(=O)N2[C@@H]1SC(C)(C)[C@@H]2C(=O)O	-10.7% (inactive)
CN(C)C(=O)CSc1nnc(Cc2ccc([N+](=O)[O-])cc2)o1	-18.1% (inactive)
O=C(c1ccccc1)N1CCN(c2ccc([N+](=O)[O-])c(NCc3ccco3)c2)CC1	5.83% (inactive)
COc1ccc(CCC(=O)NCc2cn3ccccc3n2)cc1	-11.1% (inactive)
CCOC(=O)CSc1nnc2c(n1)C1(C)CCC2C1(C)C (stereo unspecified)	-14.7% (inactive)
O=C(N/N=C/c1ccc(N2CCOCC2)cc1)c1ccc(O)cc1	35.5% (inactive)
CC(C)=CCN1CCN(Cc2nc(-c3ccccc3)cs2)CC1CCO (stereo unspecified)	3.84% (inactive)
CC1CCCCN1S(=O)(=O)c1ccc(S(=O)(=O)NCCc2ccncc2)cc1 (stereo unspecified)	-8.76% (inactive)
Brc1ccc2nc(-c3c[nH]c4ccccc34)cn2c1	17% (inactive)
Cc1cccc(OCC(=O)NNc2c3ccccc3nc3ccccc23)c1	18.2% (inactive)
CC1(C)CC(CCNC(=O)c2ccc(-n3cnnn3)cc2)CC(C)(C)N1	-11.9% (inactive)
Cc1cc(=O)n(CC(C)C)c(O)c1C#N	-9.81% (inactive)
Cc1onc(C(=O)/C=C/N(C)C)c1C(=O)Nc1nccs1	-7.71% (inactive)
CCOc1ccccc1-c1cc(-c2ccccc2)nc2c1c(=O)n(C)c(=O)n2C	-4.34% (inactive)
C=C(C)COc1ccc2c(C)c(CCC(=O)NC3CC3)c(=O)oc2c1	11.8% (inactive)
N#Cc1ccc(-c2ccc(OCC(=O)NCCCN3CCCC3=O)cc2)cc1	20.2% (inactive)
CC1(C)CC(=O)C(C(=O)/C=C/NCCc2ccccc2)C(=O)C1	24.8% (inactive)
CC(C)(C)c1ccc(NC(=O)NCc2ccco2)cc1	-27.9% (inactive)
